Results on 16 compounds are retold here after PubChem BioAssay (EPA / NIEHS).

The structures appear in SMILES notation. Active and inactive are the calls of the source. The calls were made as follows: active = hit-call score of the fitted dose curve at least 0.9, where 1 is the maximum; inactive = score below 0.9.

Holding throughout (details): mRNA level, 48 h; actives raise or lower the signal
Read-out in assay [1]: solute carrier (SLC22A1), SLC22A1 (gene 6580)
Briefly: LTEA_HepaRG_SLC22A1: Life Technologies and Expression Analysis (LTEA) Assay for solute carrier (SLC22A1) using HepaRG (AID 2283524).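 As to AC50: differentiated human HepaRG liver cells in serum-free induction medium.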 Summed up:
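qRT-PCR readout (TaqMan, Fluidigm arrays) of SLC22A1 transcript, normalized to three housekeeping genes; bidirectional curve fit relative to 0.5% DMSO vehicle. Differentiated human HepaRG cells, 48 h chemical exposure, top concentration 100 uM, half-log steps, eight points.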

Read-out in assay [2]: Pyruvate Dehydrogenase Kinase 4 (PDK4), PDK4 (gene 5166)
Briefly: LTEA_HepaRG_PDK4: Life Technologies and Expression Analysis (LTEA) Assay for Pyruvate Dehydrogenase Kinase 4 (PDK4) using HepaRG (AID 2283525). The essentials: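 HepaRG (human liver line), 48 h chemical exposure, 8-pt half-log CRC top 100 uM, 0.5% DMSO vehicle, duplicates. Readout: TaqMan qRT-PCR of PDK4 mRNA, housekeeping-normalized; gain/loss fit relative to DMSO baseline.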

Read-out in assay [3]: Signal transducer and activator of transcription 3 (Homo sapiens) (UniProt P40763)
Briefly: LTEA_HepaRG_STAT3: Life Technologies and Expression Analysis (LTEA) Assay for Signal transducer and activator of transcription (STAT3) using HepaRG (AID 2283529). The essentials:
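HepaRG, 48 h exposure, 8-pt half-log series (top 100 uM), 0.5% DMSO vehicle, duplicates. Readout: STAT3 transcript by Fluidigm qRT-PCR, housekeeping-normalized; bidirectional fit vs DMSO baseline.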

Read-out in assay [4]: solute carrier (SLCO1B1), SLCO1B1 (gene 10599)
Kind of assay: LTEA_HepaRG_SLCO1B1: Life Technologies and Expression Analysis (LTEA) Assay for solute carrier (SLCO1B1) using HepaRG (AID 2283530). The essentials:
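SLCO1B1 transcript read by qRT-PCR (Fluidigm arrays), normalized to three housekeeping genes, after 48 h chemical exposure of HepaRG cells; bidirectional concentration-response fitting versus 0.5% DMSO baseline. Eight-point half-log series, maximum 100 uM.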

Read-out in assay [5]: sulfotransferase 2A1 (SULT2A1), SULT2A1 (gene 6822)
Briefly: LTEA_HepaRG_SULT2A1: Life Technologies and Expression Analysis (LTEA) Assay for sulfotransferase 2A1 (SULT2A1) using HepaRG (AID 2283531). The essentials: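 HepaRG, 48 h chemical exposure, 8-pt half-log curve from 100 uM in 0.5% DMSO, duplicates. Readout: TaqMan qRT-PCR of SULT2A1 mRNA, housekeeping-normalized. Bidirectional fit vs DMSO baseline.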

Read-out in assay [6]: Transforming Growth Factor (TGFA), TGFA (gene 7039)
Kind of assay: LTEA_HepaRG_TGFA: Life Technologies and Expression Analysis (LTEA) Assay for Transforming Growth Factor (TGFA) using HepaRG (AID 2283532). Summed up: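 qRT-PCR read-out of TGFA transcript, normalized to three housekeeping genes, fitted bidirectionally against 0.5% DMSO baseline. Human HepaRG cultures received chemicals for 48 h at eight half-log concentrations, top 100 uM.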

Read-out in assay [7]: Transforming Growth Factor (TGFB1), TGFB1 (gene 7040)
Briefly: LTEA_HepaRG_TGFB1: Life Technologies and Expression Analysis (LTEA) Assay for Transforming Growth Factor (TGFB1) Transporter using HepaRG (AID 2283533). The essentials: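 qRT-PCR readout of TGFB1 transcript in HepaRG lysates, normalized to three housekeeping genes; gain or loss of signal fitted relative to 0.5% DMSO vehicle. Exposure: 48 h, 8-point curve from 100 uM, duplicate wells.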

Read-out in a further assay: TIMP1, TIMP1 (gene 7076)
Briefly: LTEA_HepaRG_TIMP1: Life Technologies and Expression Analysis (LTEA) Assay for TIMP1 using HepaRG (AID 2283534). Summed up:
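HepaRG, 48 h exposure, 8-pt half-log series from 100 uM in 0.5% DMSO, duplicates; TIMP1 transcript by Fluidigm qRT-PCR, housekeeping-normalized; bidirectional curve fit vs DMSO baseline.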

Read-out in assay [8]: Tumor necrosis factor receptor 1 (TNFRSF1A), TNFRSF1A (gene 7132)
Kind of assay: LTEA_HepaRG_TNFRSF1A: Life Technologies and Expression Analysis (LTEA) Assay for Tumor necrosis factor receptor 1 (TNFRSF1A) using HepaRG (AID 2283535). Summed up: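 HepaRG, 48 h plating then 48 h chemical exposure, serum-free induction media; 8-pt CRC from 100 uM, half-log, 0.5% DMSO vehicle, duplicates. Readout: TaqMan qRT-PCR (Fluidigm), housekeeping-gene normalized; bidirectional fit vs DMSO.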

Read-out in assay [9]: Thyroid Hormone Responsive (THRSP), THRSP (gene 7069)
Kind of assay: LTEA_HepaRG_THRSP: Life Technologies and Expression Analysis (LTEA) Assay for Thyroid Hormone Responsive (THRSP) using HepaRG (AID 2283536). Summed up:
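qRT-PCR read-out (Fluidigm TaqMan), housekeeping-normalized (ACTB/GAPDH/POLR2A). HepaRG, 48 h chemical exposure, 8-pt half-log series from 100 uM in 0.5% DMSO, duplicates. Bidirectional curve fit vs 0.5% DMSO baseline.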

Sequence of Signal transducer and activator of transcription 3 (Homo sapiens) (P40763 whole entry, looked up): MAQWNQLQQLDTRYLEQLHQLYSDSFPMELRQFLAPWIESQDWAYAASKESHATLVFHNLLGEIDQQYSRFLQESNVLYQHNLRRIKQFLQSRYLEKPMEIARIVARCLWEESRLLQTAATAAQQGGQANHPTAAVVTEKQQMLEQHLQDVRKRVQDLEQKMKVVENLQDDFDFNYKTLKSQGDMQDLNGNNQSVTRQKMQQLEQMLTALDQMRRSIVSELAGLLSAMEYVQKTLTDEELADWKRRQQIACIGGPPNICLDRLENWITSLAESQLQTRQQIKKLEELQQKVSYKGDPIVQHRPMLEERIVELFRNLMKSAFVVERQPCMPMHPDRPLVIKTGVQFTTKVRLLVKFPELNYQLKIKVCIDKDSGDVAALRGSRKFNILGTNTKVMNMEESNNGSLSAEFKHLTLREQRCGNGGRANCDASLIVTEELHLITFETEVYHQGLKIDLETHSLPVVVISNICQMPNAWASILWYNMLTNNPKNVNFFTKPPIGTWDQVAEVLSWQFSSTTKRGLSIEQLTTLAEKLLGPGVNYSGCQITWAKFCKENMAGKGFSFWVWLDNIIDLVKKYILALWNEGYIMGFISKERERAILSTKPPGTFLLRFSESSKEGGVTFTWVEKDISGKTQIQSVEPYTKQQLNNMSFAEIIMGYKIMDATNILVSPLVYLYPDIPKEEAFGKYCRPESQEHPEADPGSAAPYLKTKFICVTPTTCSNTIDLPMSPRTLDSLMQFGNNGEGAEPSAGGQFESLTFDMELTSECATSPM

As for `ClCC(Cl)CCl`, the result in assay [1], in assay [2], in assay [3], in assay [4], in assay [5] and in assay [6] was inactive. Besides, the outcome in [7] is “inactive”; with TIMP1, TIMP1 (gene 7076), “inactive”; in [8] it was “inactive”; in assay [9], “inactive”.

For the compound `CN(C)N=O`, the result in assay [1], in assay [2], in assay [3], in assay [4], in assay [5] and in [6] was inactive. Besides, the outcome is “inactive” in assay [7]; “inactive” with TIMP1, TIMP1 (gene 7076); “inactive” in assay [8]; “inactive” in assay [9].

One may read the AC50 as the concentration at which the activity in the assay is half-maximal. Regarding `C[C@@H]1C[C@@H]([C@H](O)CC2CC(=O)NC(=O)C2)C(=O)[C@@H](C)C1`, the AC50 was 8.29 µM (active) in assay [1]; 31.9 µM (active) in assay [2]; 15.6 µM (active) in assay [3]; 16.4 µM (active) in [4]; 48.9 µM (active) in assay [5]; 31.1 µM (active) in assay [6]. The AC50 was 50 µM (active) with TIMP1, TIMP1 (gene 7076); 80.6 µM (active) in assay [8]; 7.51 µM (active) in assay [9]. For the same compound, the compound was classed as inactive in [7].

For the compound `CCC(C)(C)c1ccc(O)c(C(C)(C)CC)c1`, the outcome in [1], in assay [2], in [3], in assay [4], in [5] and in [6] was inactive. The outcome was “inactive” in assay [7]; “inactive” in the assay with TIMP1, TIMP1 (gene 7076); “inactive” in assay [8]; “inactive” in assay [9].

Regarding `CCN1CCC2(CC1)COc1cc3c(cc12)N(C(=O)c1ccc(-c2ccc(-c4nnc(C)o4)cc2C)cc1)CC3`, the AC50 was 22.9 µM (active) in assay [1]; 28.4 µM (active) in assay [2]; 13.7 µM (active) in [3]; 75.3 µM (active) in assay [5]; 83.8 µM (active) in assay [6]; 29 µM (active) in assay [7]. Besides, the half-maximal activity concentration (AC50) in [8] was 21.6 µM (active); in assay [9], 46.8 µM (active). Besides, the outcome in [4] is “inactive”; with TIMP1, TIMP1 (gene 7076), “inactive”.

For the compound `ClC1(Cl)C2(Cl)C3(Cl)C4(Cl)C(Cl)(Cl)C5(Cl)C3(Cl)C1(Cl)C5(Cl)C24Cl` (centres undefined), the compound was called inactive in assay [1], in [3], in assay [4], in assay [5], in assay [6] and in assay [7]. The outcome with TIMP1, TIMP1 (gene 7076) was “inactive”; in assay [8], “inactive”; in assay [9], “inactive”. The AC50 in assay [2] was 16.8 µM (active).

In the case of `O=c1[nH]c(=O)[nH]c(=O)[nH]1`, the compound was called inactive in assay [1], in assay [2], in assay [3], in assay [4], in assay [5] and in [6]. Besides, the outcome is “inactive” in assay [7]; “inactive” in the assay with TIMP1, TIMP1 (gene 7076); “inactive” in [8]; “inactive” in assay [9].

Consider `CC(C)(C)c1cc(O)ccc1O`, for which the outcome in [1], in assay [2], in [3], in assay [4], in assay [5] and in assay [6] was inactive. Further, the outcome in [7] was “inactive”; with TIMP1, TIMP1 (gene 7076) it was “inactive”; in assay [8] it was “inactive”; in [9], “inactive”.

As for `C[C@]12CCC(=O)C[C@@H]1CC[C@@H]1[C@@H]2CC[C@]2(C)[C@@H](O)CC[C@@H]12`, the compound was called inactive in assay [1], in [2], in assay [3], in assay [4], in [5] and in assay [6]. Besides, the outcome was “inactive” in assay [7]; “inactive” with TIMP1, TIMP1 (gene 7076); “inactive” in assay [8]; “inactive” in assay [9].

Turning to `CCCCCCCCc1ccc(O)cc1`, the compound was classed as inactive in [1], in assay [3], in assay [4], in assay [5], in assay [6] and in assay [7]. For the same compound, the outcome was “inactive” with TIMP1, TIMP1 (gene 7076); “inactive” in [8]; “inactive” in [9]. In assay [2], the AC50 is 69.3 µM (active).

For `Oc1cccc2cccnc12`, the compound was called inactive in assay [1], in assay [2], in assay [3], in assay [4], in assay [5] and in assay [6]. In addition, the outcome in [7] is “inactive”; with TIMP1, TIMP1 (gene 7076), “inactive”; in [8], “inactive”; in assay [9], “inactive”.

As for `CCOP(=S)(OCC)SCSP(=S)(OCC)OCC`, the result in assay [1], in [3], in assay [4], in assay [5], in [6] and in assay [7] was inactive. The call with TIMP1, TIMP1 (gene 7076) was inactive. In addition, the AC50 was 20.4 µM (active) in assay [2], 0.214 µM (active) in assay [8] and 50 µM (active) in [9].

Consider `CC(C)(c1ccccc1)c1ccc(O)c(C(C)(C)c2ccccc2)c1`, for which the concentration at half-maximal activity (AC50) in assay [1] is 65.4 µM (active); in [4] it was 74.4 µM (active); in assay [5] it was 86.3 µM (active); in assay [9], 12.7 µM (active). Besides, the outcome was “inactive” in assay [2]; “inactive” in assay [3]; “inactive” in [6]; “inactive” in assay [7]; “inactive” in the assay with TIMP1, TIMP1 (gene 7076); “inactive” in assay [8].

In the case of `CCOP(=S)(OCC)Oc1nc(Cl)c(Cl)cc1Cl`, the call in [1], in [2], in [3], in assay [4], in assay [5] and in assay [6] was inactive. The outcome in assay [7] is “inactive”; with TIMP1, TIMP1 (gene 7076), “inactive”; in assay [8], “inactive”; in assay [9], “inactive”.

Consider `CC12CC1(C)C(=O)N(c1cc(Cl)cc(Cl)c1)C2=O` (centres undefined), for which the AC50 was 11.2 µM (active) in assay [1] and 16.2 µM (active) in assay [2]. Further, the outcome in assay [3] was “inactive”; in assay [4], “inactive”; in [6], “inactive”; in [7], “inactive”; in the assay with TIMP1, TIMP1 (gene 7076) it was “inactive”; in assay [8], “inactive”. Besides, the compound was called inactive in assay [9].

For the compound `C=C(C)C(=O)[O][Sn]([CH2]CCC)([CH2]CCC)[CH2]CCC`, the AC50 was 2.7 µM (active) in assay [1]; 1.18 µM (active) in assay [2]; 2.57 µM (active) in [4]; 76.9 µM (active) in assay [5]; 2.42 µM (active) in [6]; 2.44 µM (active) in assay [7]. In assay [9], the AC50 is 0.381 µM (active). The outcome was “inactive” in assay [3]; “inactive” with TIMP1, TIMP1 (gene 7076); “inactive” in assay [8].
